Among the data in PubChem BioAssay (NCI) are growth values, retold here.

This is part of a sample that, as a whole, favours compounds with a hit. Of some 83,000 tested, about 20% had one in any assay.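 Plates (96-well) were seeded with cells, treated with compound at one concentration, and incubated for 48 hours before percent growth was determined.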 A number with no mark means an inactive call. Active and inactive are the calls of the source. How the source made its calls: active means growth percent below 10; inactive means the rest.

The test system of the experiment is HL-60(TB) leukemia. The experiment is described as follows: NCI-60 one-dose screen, 48 h (100 = growth as untreated, 0 = no growth, -100 = all killed). The note with it: 10 µM unless noted.
Take `CC[C@@H](C)OC(=O)c1nn(C(C)=O)c2ccccc12`: the growth was 120%. The value for `COc1ccc(C2(O)CCCCC2)cc1` was 95.6%; that for `COc1cc(CCC[P+](c2ccccc2)(c2ccccc2)c2ccccc2)c(OC)c2c1OCO2` was 13.6%. The value for `C/C=C(\C)C(=O)N[C@H]1[C@@H](OC(C)=O)C[C@]2(C)C3CC[C@@]4(C)C(CC[C@@H]4C(C)N(C)C)C3CCC2[C@H]1O` (stereo partly specified) was 70.5%; that for `Nc1cccc(S(=O)(=O)c2cccc(N)c2)c1` was -10.6% (active).

As to `CCCCCCCCCCCCCC1=NC(C)(C)CN1C(C)C`, the growth is -66.7% (active). The value for `COc1ccc(-c2cc(-c3cccc(Cl)c3)c(C#N)c(=O)[nH]2)c(OC)c1` was 95.6%. As to `CC(C)c1c(C(=O)c2ccccc2)c(-c2ccccc2)c(-c2ccc(F)cc2)n1CC[C@@H](O)C[C@@H](O)CC(=O)O`, the growth was 74%. The value for `O=C(CN1C(=O)NC2NC(=O)NC21)N/N=C/c1ccc(Cl)cc1Cl` (stereo unspecified) was 99.4%; that for `Cc1nc2cc(Nc3nc(Nc4ccc(F)cc4)nc(-c4ccc(Cl)cc4)n3)ccc2n1Cc1ccccc1` was -29.6% (active); that for `OC(COc1cccc2ccccc12)CN1CCN(c2ccccc2Cl)CC1` (stereo unspecified) was 103%.

In the case of `c1ccc([P+](c2ccccc2)(c2ccccc2)c2ccc3c4ccc([P+](c5ccccc5)(c5ccccc5)c5ccccc5)c5cccc(c6cccc2c63)c54)cc1`, the growth is 11.2%.

As for `S=C(S)OCN1CCOCC1`, the growth was 106%. The figure for `CC(C(=O)n1cc(-c2ccccc2)c(-c2ccccc2)c1)c1ccccc1` (stereo unspecified) is 106%; for `CN(C)CC(C)(C)C(=O)/C=C/c1ccccc1` it is -15.3% [25 µM] (active). The figure for `CC[C@@H](C)/C=C(C)/C=C/C(=O)c1c(O)c(-c2ccc(O)cc2)cn(OC2CC(=O)CCC(C)OC(=O)CC2O)c1=O` (stereo partly specified) is -10.1% (active); for `CCc1ccc(-c2ccc(-n3nc(C)c4c(N)nc(Cc5ccccc5)nc43)cc2)cc1` it is 65%; for `Fc1cc(-c2ncc(-c3cc(F)c(F)c(F)c3)c(NC3CCCCCC3)n2)cc(F)c1F` it is 97.4%.

Consider `NC(=O)c1cnc(Nc2cccc(N)c2)nc1NCCCNC(=O)C1CCC1`, for which the growth was 55.2%.

For the compound `CCN1CCN(c2nc3ccccc3c3c(=O)c4ccccc4sc23)CC1`, the growth is 76.4%. For `Cc1ccc(/C=C/c2c(C(=O)/C=C/c3ccc(Cl)cc3)c(C)nc3ccccc23)cc1`, the growth was -8.89% (active).

As for `CCC(=O)c1ccc(Cl)s1`, the growth is 70.4%. The value for `CC1=C(Cl)C(=O)c2cc(C)ccc2C1=O` was 117%; that for `C[C@@H](O)[C@H]1C(=O)N2C(C(=O)O)=C(SC3CN[C@H](C(=O)N(C)C)C3)[C@H](C)[C@H]12` (stereo partly specified) was 87%. The value for `CCCCc1c(CCC)c(=N)c2ccccc2n1C` was 77%. The figure for `COc1ccc(OC2=CC(=O)c3ccc(C)nc3C2=O)cc1` is 52.1%.
